From PubChem BioAssay AID1063 (University of Pittsburgh Molecular Library Screening Center, 2008)
Among all 200,000 compounds or so, about 18,000 (9%) were called active. No stated cut-off is given here; in the data, active means inhibition above about 50%; inactive means the rest. Shown is part of a subset that was picked to be rich in actives.

Assay: antileishmanial activity against promastigotes – primary screen (AID 1063);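 further: promastigotes grown with compound for 44 hours at 28 °C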
Details: Leishmania major promastigotes, resazurin fluorescence viability; at 10 µM; stronger effect = higher value

Row | SMILES | inhibition
1 | O=C1C2C3C=CC(C3)C2C(=O)N1c1ccc(-c2nc3ccccc3c(=O)o2)cc1 (centres undefined) | -7% (inactive)
2 | Cc1cccc(N2Cc3ccccc3C2=NC(=O)c2ccc(Cl)nc2)c1 | 4.02% (inactive)
3 | Cc1ccc(-c2noc(CC(c3ccccc3)c3ccccc3)n2)cc1 | 7.54% (inactive)
4 | O=C(Nc1ccc(F)cc1)N1CCCC(c2nc3c(nnn3Cc3ccccc3Cl)c(=O)[nH]2)C1 (centres undefined) | -7.44% (inactive)
5 | COc1ccc(-c2cc(C)nc3nc(N)nn23)cc1 | 0.56% (inactive)
6 | Cc1ccc(S(=O)(=O)NCCSc2ccccc2)cc1[N+](=O)[O-] | -8.64% (inactive)
7 | Cc1cc(NC(=O)CSc2nc3ccccc3n2CC(C)C)no1 | 10.5% (inactive)
8 | CC(C)OCCCNc1ncnc2c1[nH]c1ccc(F)cc12 | 36.3% (inactive)
9 | O=C(Nc1nnc(Cc2ccccc2)s1)c1cnccn1 | 1.06% (inactive)
10 | CCN(c1ccccc1)S(=O)(=O)c1ccc(N)cc1 | -4.44% (inactive)
11 | CCOC(=O)c1c(NC(=O)C2CC=CCC2C(=O)O)sc(C)c1CC (centres undefined) | 0.64% (inactive)
12 | CC(=O)NC(NC(=S)Nc1c(C)n(C)n(-c2ccccc2)c1=O)C(Cl)(Cl)Cl (centres undefined) | -10.3% (inactive)
13 | CCc1cc2cc(OC)ccc2nc1SCC(=O)Nc1cc(OC)c(OC)cc1C(=O)O | -7.93% (inactive)
14 | Cc1onc(C(=O)NN)c1C(=O)N1CCN(C(c2ccccc2)c2ccccc2)CC1 | -5.09% (inactive)
15 | C/C(CC(=O)Nc1ccc(C)cc1C)=N\NC(=O)C(C)C | 13.4% (inactive)
16 | Cc1cc([N+](=O)[O-])c(-c2ccc(/C=N/n3cnnc3)o2)cc1Cl | 2.86% (inactive)
17 | Cc1cccc(C)c1NC(=O)Nc1ccccc1-n1ccnc1 | -5.13% (inactive)
18 | O=C(CSc1nnnn1-c1ccc(O)cc1)N1N=C(c2ccc3ccccc3c2)CC1c1ccccc1 (centres undefined) | 99.8% (active)
19 | FC(F)(F)c1cccc(NC(=S)Nc2cccc(Cl)c2)c1 | 75.6% (active)
20 | CC(=O)NC(Cc1c[nH]c2ccccc12)C(=O)O (centres undefined) | -12.4% (inactive)

Row | SMILES | inhibition
21 | N#Cc1ccccc1-n1c(N)c(C(=O)N2CCCC2)sc1=S | 52.1% (active)
22 | CCOc1ccc2[nH]c(=O)c(C(c3nnnn3CCOC)N3CCOCC3)cc2c1 (centres undefined) | -4.07% (inactive)
23 | O=C(c1cccc(S(=O)(=O)N2CCCC2)c1)N(Cc1ccco1)C1CCS(=O)(=O)C1 (centres undefined) | -2.42% (inactive)
24 | Cc1ccccc1-c1nc(C#N)c(NCc2ccco2)o1 | -3.77% (inactive)
25 | COc1ccc(C2CC(c3ccccc3)=NN2C(=O)COC(=O)COc2ccccc2)cc1 (centres undefined) | 2.56% (inactive)
26 | Cc1ncoc1C(=O)NCCC(c1ccccc1)c1ccccc1 | 1.37% (inactive)
27 | COC(=O)C1=C(Nc2ccc(C)cc2)C=C(C)C(C(=O)OC)C1c1ccc(F)cc1 (centres undefined) | 52.4% (active)
28 | CSCCNCc1cn(-c2ccc(F)cc2F)nc1-c1ccccc1C | 15.5% (inactive)
29 | COc1ccc(-c2csc(Nc3ccc(O)cc3)n2)cc1 | 23% (inactive)
30 | CC(NC(=S)Nc1ccc(S(N)(=O)=O)cc1)c1ccc2c(c1)OCO2 (centres undefined) | 70% (active)
31 | N#Cc1nc(Cc2ccccc2)oc1NCCc1ccccc1 | 0.9% (inactive)
32 | COc1cc(SC)ccc1C(=O)Nc1cc(C)ccn1 | 25.5% (inactive)
33 | Nc1c(C(=O)NCc2ccccc2)nnn1Cc1cccc(Cl)c1 | -2.28% (inactive)
34 | CS(=O)(=O)Nc1cccc(-c2cn3ccccc3n2)c1 | -2.73% (inactive)
35 | CN(C)CC(O)COc1ccc(C(C)(C)c2ccc(OCC(O)CN(C)C)cc2)cc1 (centres undefined) | 100% (active)
36 | O=C(CC1C(=O)NCCN1Cc1ccc(-c2ccccc2)cc1)NCC1CCOCC1 (centres undefined) | 2.89% (inactive)
37 | CN1CCN(C(c2cc3cc4c(cc3[nH]c2=O)OCCO4)c2nnnn2C2CCCC2)CC1 (centres undefined) | -6.88% (inactive)
38 | COCC(C)NCc1cc(Br)ccc1OC (centres undefined) | -1.49% (inactive)
39 | CSC1=N/C(=C\c2ccc3c(c2)OCO3)C(=O)S1 | 17.7% (inactive)
40 | CN1CCC(OC(=O)COc2ccc(Cl)cc2Cl)CC1 | 1.67% (inactive)

Row | SMILES | inhibition
41 | CCOC(=O)C1CCCN(C(=O)/C=C/c2ccc(OC)cc2)C1 (centres undefined) | 7.27% (inactive)
42 | O=C(CCc1ccccc1)NCCc1cccs1 | -9.15% (inactive)
43 | Cc1c(C(N)=O)sc2ncn(CCOc3ccccc3)c(=O)c12 | 15.6% (inactive)
44 | O=C(NCc1ccc(Cl)c(Cl)c1)c1cccnc1 | -2.18% (inactive)
45 | O=C(NCCc1ccccc1)C1CCN(S(=O)(=O)c2ccc(Br)s2)CC1 | -1.73% (inactive)
46 | CCN(CC)CC1(O)CCN(C(=O)c2ccc(Cl)c(Cl)c2)CC1 | 99.6% (active)
47 | C=CCNC(=O)COC(=O)CNC(=O)c1cc(Cl)cc([N+](=O)[O-])c1 | 7.34% (inactive)
48 | CCc1nnc(NC(=O)CCC(=O)NCc2ccccc2OC)s1 | -6.69% (inactive)
49 | CN(C)c1ccc(CNC2C3CC4CC(C3)CC2C4)cc1 (centres undefined) | 75.6% (active)
50 | COc1ccc(NC(=S)NCc2cccs2)c(OC)c1 | 53.3% (active)
51 | O=C(N/N=C/c1cc([N+](=O)[O-])ccc1O)/C(=C\c1cccs1)NC(=O)c1ccccc1 | 85.6% (active)
52 | CCCCNC(=O)c1ccc(-n2c(=S)[nH]c3ccccc3c2=O)cc1 | 2.08% (inactive)
53 | CCOC(=O)CCNC(=O)N1CCCC(C(=O)c2ccccc2SC)C1 (centres undefined) | -1.7% (inactive)
54 | O=c1[nH]c(=S)[nH]c2[nH]c(=S)[nH]c12 | 7.12% (inactive)
55 | CSc1nc2ccc(S(=O)(=O)N3CCc4ccccc43)cc2s1 | 0.05% (inactive)
56 | CN(c1ccccc1)S(=O)(=O)c1ccc(Cl)c(C(=O)OCC(N)=O)c1 | -0.01% (inactive)
57 | Cc1ccc(S(=O)(=O)N2CCN(C(=O)c3cccs3)CC2)cc1 | -4.13% (inactive)
58 | COc1ccc2c(c1)cc1n2CCN=C1NN | 84.1% (active)
59 | Cc1ccc2nsnc2c1S(=O)(=O)N1CCCC1C(=O)O (centres undefined) | -8.56% (inactive)
